# Screening results (PubChem)
# BJeLR lethal: BJeLR cell viability loss | inhibition, % (no concentration beside the values) | BJeLR (HRASV12) viability, CellTiter-Glo ATP luminescence, 48 h | AID 1554 | actives 0.17% (n = 300,000); in the data active = inhibition above about 50%
# GDH-TPI counter: GDH-TPI coupled enzyme inhibition counter-screen; actives 1.2% (n = 360,000); inhibition, % at 4.8 µM; GDH-TPI coupled enzyme counterscreen, NADH absorbance; in the data active = inhibition above about 30%
# RecA splice inh: inhibitors of M. tuberculosis RecA intein splicing; cell-free RecA intein splicing, fluorescence; AID 2221; inhibition, % (test concentration not listed); actives 0.75% (n = 290,000); P9WHJ3; in the data active = inhibition above about 30%
# Mtb FBA inh: Mtb fructose-bisphosphate aldolase inhibition; P9WQA3; purified M. tuberculosis FBA, fluorescence read-out; inhibition, % at 1 µM; actives 2.3% (n = 360,000); AID 588726; in the data active = inhibition above about 27%
# Target sequence (P9WQA3 whole entry, looked up): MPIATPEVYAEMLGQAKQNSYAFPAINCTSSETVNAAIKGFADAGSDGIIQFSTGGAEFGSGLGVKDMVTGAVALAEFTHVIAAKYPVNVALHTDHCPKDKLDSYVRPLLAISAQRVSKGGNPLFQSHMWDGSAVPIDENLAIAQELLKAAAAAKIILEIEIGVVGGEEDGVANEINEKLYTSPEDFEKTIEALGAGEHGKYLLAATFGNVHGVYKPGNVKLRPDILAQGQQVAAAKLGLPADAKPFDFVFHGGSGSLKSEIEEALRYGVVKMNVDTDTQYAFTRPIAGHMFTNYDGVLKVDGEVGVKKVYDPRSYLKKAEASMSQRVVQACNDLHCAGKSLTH
# PrPC TRFRET: inhibitors of human cell surface prion protein PrPC; P04156; TR-FRET read-out; inhibition, % at 13.8 µM; actives 0.43% (n = 370,000); in the data active = inhibition above about 24%
# A number is an active result; - = inactive; . = no result shown; + = active, no number. Compounds with a hit are over-represented: about 4.2% of the library has one in this group of screens.
SMILES,BJeLR lethal,GDH-TPI counter,RecA splice inh,Mtb FBA inh,PrPC TRFRET
O=C(O)c1cccc(-n2c(/C=C/c3ccccc3)nc3ccccc3c2=O)c1,-,32,-,-,-
CCC/C(=C1/c2ccccc2C(=O)N1c1ccccc1)c1c(C)noc1C,.,.,.,.,-
C=CCN1C(C(=O)OC)CN(Cc2cn(Cc3ccc(Cl)cc3)nn2)CCS1(=O)=O (stereo not given),.,.,.,.,-
CN1CCN(C(=O)c2cc3nc(-c4ccc(F)cc4)cc(C(F)(F)F)n3n2)CC1,-,-,-,-,-
C=CCCN1[C@@H](Cc2ccccc2)COc2ccccc2S1(=O)=O,.,.,.,.,-
Cc1ccc2nc(-c3cccc(Br)c3)cc(C(=O)NCC3CCCO3)c2c1 (stereo not given),-,-,-,-,-
CC(C)CN(Cc1c(O)ccc2c3c(c(=O)oc12)CCC3)CC(C)C,-,-,-,+,-
Cc1ccc(N2C(=O)c3ccccc3C2C(=O)c2ccc(O)cc2O)cc1 (stereo not given),-,43,-,-,-
COC(=O)CCCn1cc(CN2CC=CS2(=O)=O)nn1,.,.,.,.,-
CC1(C)CC(=O)C2=C(C1)N(CCN1CCOCC1)C1=C(C(=O)CC(C)(C)C1)C2c1ccc(Cl)c([N+](=O)[O-])c1,-,-,-,-,-
O=c1nccc(N/N=C/c2ccccc2O)[nH]1,-,38,-,-,-
O=C(N/N=C1\CCCc2c1[nH]c1ccc(Cl)cc21)c1ccncc1,-,41,-,-,-
CCCCCCCCN1C(=O)[C@@H](CC(=O)N2CCC(c3ccccc3)CC2)C[C@@]2(C(=O)OC)C1=C[C@H](COCc1ccccc1)O[C@@H]2C,.,.,.,.,-
CN(C)c1ccc(/C=N/NC(=O)C(=O)N2CCCCCC2)cc1,-,36,.,-,-
CCCSc1nc(N)c2c3c(sc2n1)CN(C)CC3,-,-,-,41,.
Cc1ccc(NC(=O)N2CCC(c3nc4ccc(Cl)cc4[nH]3)CC2)cc1F,.,.,.,.,-
Cc1ccc(CNC(=O)c2ccc3c(c2)NC(=O)CS3)cc1,-,-,-,-,-
CCC(CO)Nc1cccc2c1S(=O)(=O)N(Cc1cn(Cc3cccc(C(F)(F)F)c3)nn1)Cc1ccccc1O2 (stereo not given),.,.,.,.,-
Cc1ccc(-n2c(SCC(=O)Nc3ccccc3-c3ccccc3)nnc2-c2ccccn2)cc1,.,.,.,.,-
CCOc1ccc(NC(=O)CCSc2ccc(C)cc2)cc1,-,-,-,-,-
CCOC(=O)CC[C@H]1CC[C@]2(CCCN(C(=O)c3ccno3)C2)O1,.,.,.,.,-
Cc1cc(-n2c(=O)c(C#N)cc3c(=O)n4ccccc4nc32)no1,-,-,-,+,-
Cc1ccn2c(=O)nc(SCc3cccc(C(F)(F)F)c3)nc2c1,-,-,-,-,-
COc1ccc(CCNC(=O)c2cnc3scc(C)n3c2=O)cc1OC,-,33,-,-,-
COC(=O)c1ccc(Oc2c(C(F)(F)F)oc3c(CN4CCN(C)CC4)c(O)ccc3c2=O)cc1,-,-,-,-,-
SMILES,BJeLR lethal,GDH-TPI counter,RecA splice inh,Mtb FBA inh,PrPC TRFRET
N#Cc1c(Nc2ccccc2)c(/C=N/N=C/c2ccccc2)c[nH]c1=O,-,-,-,-,-
O=C(O)CSc1cc(NS(=O)(=O)c2cccc([N+](=O)[O-])c2)c2ccccc2c1O,-,-,95,-,-
O=C(Oc1ccc2c3c(c(=O)oc2c1)CCCC3)c1ccco1,-,-,-,99,-
c1cn2c(Nc3ccc4c(c3)OCCO4)c(-c3ccc(N4CCOCC4)cc3)nc2cn1,-,40,-,-,-
Cc1c(NC(=S)N/N=C\c2ccccc2O)c(=O)n(-c2ccccc2)n1C,-,31,-,-,-
CC(=O)Nc1ccc(-c2cc(NC(C)=O)n(-c3ccccc3)n2)cc1,-,-,-,-,-
COC(CNC(=O)[C@H](Cc1ccccc1)NC(C)(C)C(=O)NC1CCCCC1)OC,.,.,.,.,-
CNc1oc(-c2ccccc2)nc1C#N,-,-,-,180.6,-
CCN1c2ccccc2-c2nc3ccccc3n2C1c1cccs1 (stereo not given),-,-,-,+,-
COc1cc(/C=C(\C#N)C(=O)N2CCOCC2)ccc1OCc1ccccc1,-,-,-,-,-
CCOc1cc(/C=N/NC(=O)C(=O)NC2CC2)cc(Br)c1O,-,33,-,-,-
Cc1ccc(C)c(NS(=O)(=O)c2cc(C(=O)NCc3ccccn3)ccc2Cl)c1,-,-,-,-,-
CN(CCO)c1cccc2c1S(=O)(=O)N(Cc1cn(Cc3cccc(C(F)(F)F)c3)nn1)Cc1ccccc1O2,.,.,.,.,-
Cc1ccc2nc(CNC(=O)C3CCC(=O)N(Cc4ccccc4F)C3)cn2c1 (stereo not given),-,-,-,-,-
c1ccc2c(c1)NC1(CCCCCC1)n1c-2nc2ccccc21,-,-,-,161,-
COC(=O)[C@]12C[C@H](CC(=O)NCCc3ccccc3OC)C(=O)N(Cc3ccco3)C1=C[C@H](COCc1ccccc1)O[C@@H]2C,.,.,.,.,-
Cc1ccc(/C=c2\sc3nc(-c4ccco4)nn3c2=O)o1,-,40,-,-,.
N#C/C(=C\c1cccs1)C(=O)c1ccccc1Cl,63,.,-,.,-
COCCCNC(=O)C[C@H]1C[C@@]2(C(=O)OC)C(=C[C@H](C3CCCC3)O[C@@H]2C)N(Cc2ccc(Cl)cc2Cl)C1=O,.,.,.,.,-
CCCCCCNC(=O)C1CSCCS(=O)(=O)N1Cc1ccc(F)cc1 (stereo not given),.,.,.,.,-
